Assays:
Test in all cases: PBM binding z-score (relative to random genomic background probes); higher = stronger binding; sequences stand for … in GC…GCGATTGACAGCGTAGAATGAAGG
[1] = tested on: RARb homodimer (NR concentration 270 nM)
How it was run: (§1)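 The probes on custom Agilent 4×180K protein-binding microarrays were double-stranded, with 34-nt variable regions bearing direct-repeat seeds, single-nucleotide variants, half-site ablations and random human genomic background sequences. Incubation lasted 1 h with ligand-free nuclear receptor dimers in PBS pH 7.4, 2% milk, 0.02% Triton X-100, 1 mM DTT, 0.2 mg/mL BSA and 0.4 mg/ml salmon testes DNA. Antibodies against each partner (one per run) detected bound dimers, and fluorescence scans were regression-normalized. Binding z-scores take the random background probes as reference.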

[2] = tested on: RARg:RXRa (NR concentration 270 nM, RXRa partner concentration 90 nM)
How it was run: as §1

[3] = tested on: RARg homodimer (NR concentration 270 nM)
How it was run: as §1

[4] = tested on: RXRa DBDmut IVT, anti-RXR (DBD mutation: RXRa K156A/R161A, NR concentration 90 nM)
How it was run: as §1

[5] = tested on: RXRa homodimer (NR concentration 180 nM)
How it was run: as §1

[6] = tested on: THRa:RXRa (NR concentration 90 nM, RXRa partner concentration 90 nM)
How it was run: as §1

[7] = tested on: THRa homodimer (NR concentration 90 nM)
How it was run: as §1

[8] = tested on: VDR homodimer (NR concentration 270 nM)
How it was run: as §1

## GCTGGTTGGTCAGTAAAAGGTCACACACCGGTCG
[1]
  PBM binding z-score: 5.18
[2]
  PBM binding z-score: 5.81
[3]
  PBM binding z-score: 5.42
[4]
  PBM binding z-score: 0.18
[5]
  PBM binding z-score: 5.73
[6]
  PBM binding z-score: 3.5
[7]
  PBM binding z-score: 2.21
[8]
  PBM binding z-score: 2.29

## AATACAGGGTCACTAGGCTAGAGTAGGTACGAAT
[1]
  PBM binding z-score: 3.33
[2]
  PBM binding z-score: 4.95
[3]
  PBM binding z-score: 5.26
[4]
  PBM binding z-score: 2.71
[5]
  PBM binding z-score: 5.52
[6]
  PBM binding z-score: 3.35
[7]
  PBM binding z-score: 1.23
[8]
  PBM binding z-score: 2.2

## TTACCAAGGTGAGCTGAGGTCGATGATCCAACTC
[1]
  PBM binding z-score: 1.56
[2]
  PBM binding z-score: 1.03
[3]
  PBM binding z-score: 1.05
[4]
  PBM binding z-score: -0.52
[5]
  PBM binding z-score: 1.06
[6]
  PBM binding z-score: 4.48
[7]
  PBM binding z-score: 1.6
[8]
  PBM binding z-score: 0.355

## ACTCGGAGGACGAAGGTCAGAGCTACGCCAGTGA
[1]
  PBM binding z-score: 2.86
[2]
  PBM binding z-score: 2.9
[3]
  PBM binding z-score: 2.48
[4]
  PBM binding z-score: 0.315
[5]
  PBM binding z-score: 2.01
[6]
  PBM binding z-score: 1.64
[7]
  PBM binding z-score: -0.396
[8]
  PBM binding z-score: 0.109

## AGTCAAAGTTCACTAGGTAACGTCAGATTCAGCT
[1]
  PBM binding z-score: 3.86
[2]
  PBM binding z-score: 5.2
[3]
  PBM binding z-score: 5.98
[4]
  PBM binding z-score: 4.32
[5]
  PBM binding z-score: 4.31
[6]
  PBM binding z-score: 1.96
[7]
  PBM binding z-score: 0.43
[8]
  PBM binding z-score: 3.7

## ATATGTAGTTTAAGGGTCATTCAGGTTGGTTCGC
[1]
  PBM binding z-score: 3.9
[2]
  PBM binding z-score: 3.91
[3]
  PBM binding z-score: 2.88
[4]
  PBM binding z-score: 2.39
[5]
  PBM binding z-score: 4.82
[6]
  PBM binding z-score: 3.37
[7]
  PBM binding z-score: 1.71
[8]
  PBM binding z-score: 4.96

## AGTCAAAGTTCAGGACGCGGTAACGTAAAGCACG
[1]
  PBM binding z-score: 3.04
[2]
  PBM binding z-score: 4.4
[3]
  PBM binding z-score: 4.94
[4]
  PBM binding z-score: 2.98
[5]
  PBM binding z-score: 2.78
[6]
  PBM binding z-score: 2.74
[7]
  PBM binding z-score: 1.23
[8]
  PBM binding z-score: 1.79

## CGAACTTGGTCATTGACAGGACAGTGAATAGTAA
[1]
  PBM binding z-score: 0.601
[2]
  PBM binding z-score: 1.04
[3]
  PBM binding z-score: 0.884
[4]
  PBM binding z-score: 0.43
[5]
  PBM binding z-score: 0.621
[6]
  PBM binding z-score: 0.513
[7]
  PBM binding z-score: -0.107
[8]
  PBM binding z-score: 0.11

## CTACCAAGGTGAACAAGGTCGTTGACTACTATTC
[1]
  PBM binding z-score: 2.28
[2]
  PBM binding z-score: 2.17
[3]
  PBM binding z-score: 1.67
[4]
  PBM binding z-score: 1.6
[5]
  PBM binding z-score: 2.34
[6]
  PBM binding z-score: 3.49
[7]
  PBM binding z-score: 2
[8]
  PBM binding z-score: 2.59

## TCGAGTAGGTTAGTCGGGGCAATCAGCCAACATA
[1]
  PBM binding z-score: 0.889
[2]
  PBM binding z-score: 0.0718
[3]
  PBM binding z-score: 0.25
[4]
  PBM binding z-score: 0.255
[5]
  PBM binding z-score: 0.0944
[6]
  PBM binding z-score: 2.38
[7]
  PBM binding z-score: -0.198
[8]
  PBM binding z-score: -0.417

## ATCTCTAGGTAAAGTTCAGTAAAAGATCGATAGA
[1]
  PBM binding z-score: 2.39
[2]
  PBM binding z-score: 2.22
[3]
  PBM binding z-score: 2.74
[4]
  PBM binding z-score: 1.27
[5]
  PBM binding z-score: 1.18
[6]
  PBM binding z-score: 1.23
[7]
  PBM binding z-score: 0.183
[8]
  PBM binding z-score: 2.13

## ACTTACGGGTCAACGATGTTATAGCACGCGTATA
[1]
  PBM binding z-score: 3.01
[2]
  PBM binding z-score: 5.25
[3]
  PBM binding z-score: 5
[4]
  PBM binding z-score: 2.19
[5]
  PBM binding z-score: 5.56
[6]
  PBM binding z-score: 2.76
[7]
  PBM binding z-score: 0.387
[8]
  PBM binding z-score: 1.21

## CGTCCAATGTCATAGGAGGTCAGTGAAGACAGAT
[1]
  PBM binding z-score: 3.62
[2]
  PBM binding z-score: 3
[3]
  PBM binding z-score: 3.4
[4]
  PBM binding z-score: 0.694
[5]
  PBM binding z-score: 2.17
[6]
  PBM binding z-score: 4.28
[7]
  PBM binding z-score: 0.745
[8]
  PBM binding z-score: 1.64

## TTACCAAGGTGAAAGTTCGTTGATGCACGCCTTG
[1]
  PBM binding z-score: 1.67
[2]
  PBM binding z-score: 2.35
[3]
  PBM binding z-score: 1.2
[4]
  PBM binding z-score: 1.14
[5]
  PBM binding z-score: 2.86
[6]
  PBM binding z-score: 2.41
[7]
  PBM binding z-score: 0.508
[8]
  PBM binding z-score: 2.05

## GATACAGGATCAAGGCCAGAGTACGCGTATTGAT
[1]
  PBM binding z-score: 0.0211
[2]
  PBM binding z-score: 0.189
[3]
  PBM binding z-score: 0.325
[4]
  PBM binding z-score: -0.499
[5]
  PBM binding z-score: 0.195
[6]
  PBM binding z-score: -0.265
[7]
  PBM binding z-score: -0.214
[8]
  PBM binding z-score: 0.147

## GATACAGGGTTAAGGCCAGAGTACGCGTATTGAT
[1]
  PBM binding z-score: 1.34
[2]
  PBM binding z-score: 1.7
[3]
  PBM binding z-score: 1.1
[4]
  PBM binding z-score: -0.0819
[5]
  PBM binding z-score: 1.76
[6]
  PBM binding z-score: 2.05
[7]
  PBM binding z-score: 0.861
[8]
  PBM binding z-score: 1.02

## TAGCCTAGGCCATGCGGGCCAGTATAGTGTCGGC
[1]
  PBM binding z-score: -0.484
[2]
  PBM binding z-score: -0.409
[3]
  PBM binding z-score: -0.0767
[4]
  PBM binding z-score: -1.68
[5]
  PBM binding z-score: -0.471
[6]
  PBM binding z-score: -0.614
[7]
  PBM binding z-score: -1.02
[8]
  PBM binding z-score: -1.02

## CGTGCAAGGTCAATGCTAGGTCAGTGAAAGCATT
[1]
  PBM binding z-score: 4.95
[2]
  PBM binding z-score: 7.96
[3]
  PBM binding z-score: 7.27
[4]
  PBM binding z-score: 3.39
[5]
  PBM binding z-score: 5.44
[6]
  PBM binding z-score: 4.64
[7]
  PBM binding z-score: 2.44
[8]
  PBM binding z-score: 2.89

## GCATATGGGTAATACAAGGTGAAAGTCCGATTGT
[1]
  PBM binding z-score: 0.725
[2]
  PBM binding z-score: 0.405
[3]
  PBM binding z-score: 0.402
[4]
  PBM binding z-score: 0.208
[5]
  PBM binding z-score: 0.486
[6]
  PBM binding z-score: 3.98
[7]
  PBM binding z-score: 0.841
[8]
  PBM binding z-score: 0.115

## AGAATGAGGTTATACTTAGATCAGGGAAGAAAGT
[1]
  PBM binding z-score: 0.8
[2]
  PBM binding z-score: 1.56
[3]
  PBM binding z-score: 1.14
[4]
  PBM binding z-score: 1.87
[5]
  PBM binding z-score: 1.87
[6]
  PBM binding z-score: 1.96
[7]
  PBM binding z-score: 0.882
[8]
  PBM binding z-score: 0.999

## TCTTGTAGATCAGCAGGTCAAGAAAGCTGGCCAA
[1]
  PBM binding z-score: 2.13
[2]
  PBM binding z-score: 2.22
[3]
  PBM binding z-score: 1.55
[4]
  PBM binding z-score: 0.289
[5]
  PBM binding z-score: 2.05
[6]
  PBM binding z-score: 1.89
[7]
  PBM binding z-score: 0.0646
[8]
  PBM binding z-score: 0.194

## TAGCCTAGGTCGTGGGCCAGTATACCACGCGAAC
[1]
  PBM binding z-score: 0.693
[2]
  PBM binding z-score: 0.842
[3]
  PBM binding z-score: 0.996
[4]
  PBM binding z-score: -0.872
[5]
  PBM binding z-score: 0.851
[6]
  PBM binding z-score: 0.795
[7]
  PBM binding z-score: -0.254
[8]
  PBM binding z-score: -0.53

## TCTTGTAGATCAAGCGGGTTAAGAAAGCCTGAGT
[1]
  PBM binding z-score: 0.106
[2]
  PBM binding z-score: -0.294
[3]
  PBM binding z-score: -0.546
[4]
  PBM binding z-score: 0.628
[5]
  PBM binding z-score: 0.204
[6]
  PBM binding z-score: 0.221
[7]
  PBM binding z-score: -0.488
[8]
  PBM binding z-score: -0.0254

## CCTTACGCGTCACTCCAGGTTATAGCATCGGAGT
[1]
  PBM binding z-score: 0.704
[2]
  PBM binding z-score: 0.409
[3]
  PBM binding z-score: 0.416
[4]
  PBM binding z-score: 0.6
[5]
  PBM binding z-score: 0.294
[6]
  PBM binding z-score: 2.62
[7]
  PBM binding z-score: 1.07
[8]
  PBM binding z-score: 0.782

## GCTGCCAGGTCAACTGATGGTCAGCTAAAGCTCG
[1]
  PBM binding z-score: 3.58
[2]
  PBM binding z-score: 5.49
[3]
  PBM binding z-score: 5.38
[4]
  PBM binding z-score: 1.94
[5]
  PBM binding z-score: 3.81
[6]
  PBM binding z-score: 3.68
[7]
  PBM binding z-score: 2.18
[8]
  PBM binding z-score: 0.679

## CTACCAAGGTGAACAAGGTCGTTGGTTACTATTC
[1]
  PBM binding z-score: 2.16
[2]
  PBM binding z-score: 1.79
[3]
  PBM binding z-score: 1.29
[4]
  PBM binding z-score: 1.28
[5]
  PBM binding z-score: 1.87
[6]
  PBM binding z-score: 3.19
[7]
  PBM binding z-score: 1.81
[8]
  PBM binding z-score: 3.03

## CTCGAAATGTCGTGCTCAGGTGAGTATACCAAAC
[1]
  PBM binding z-score: 0.0938
[2]
  PBM binding z-score: 0.145
[3]
  PBM binding z-score: 0.0439
[4]
  PBM binding z-score: 0.155
[5]
  PBM binding z-score: -0.16
[6]
  PBM binding z-score: 1.53
[7]
  PBM binding z-score: 0.939
[8]
  PBM binding z-score: 0.16

## GCATATAGGTAATACAAGGTGAAAGTCCGATTGT
[1]
  PBM binding z-score: 1.03
[2]
  PBM binding z-score: 0.625
[3]
  PBM binding z-score: 0.545
[4]
  PBM binding z-score: 0.387
[5]
  PBM binding z-score: 0.694
[6]
  PBM binding z-score: 4.31
[7]
  PBM binding z-score: 1.08
[8]
  PBM binding z-score: 0.356

From the supplement of paper PMC6555819
